Reference: PubChem BioAssay (NCI)
The panel holds about 83,000 compounds, 20% with a hit somewhere; the sample as a whole holds those more often.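 How to read the values: 0–100, growth inhibition (40 = 60% inhibited); 0, no net growth; -100 to 0, cell death (-40 = 40% of starting cells died; -100 = all dead).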 A number with no mark means an inactive call. Activity calls are given as the source filed them. The calls were made as follows: active = growth percent below 10; inactive = the rest.

These compounds were tested on MDA-MB-468 breast (assay: NCI-60 one-dose screen, 48 h (100 = growth as untreated, 0 = no growth, -100 = all killed)). Details: 10 µM unless noted.

Structure (SMILES)	growth
Cc1ccc(C)c(NC2=C(Cl)C(=O)c3nc(C)ccc3C2=O)c1	-73.5% (active)
O=C(OCc1ccc2c(Cl)cc(Cl)c(O)c2n1)c1cc2ccccc2[nH]1	-73.1% (active)
COc1cc(-c2cc3cc(O)ccc3oc2=O)cc(OC)c1OC	106%
Cc1cc2cc3cc(C)c(N(C)C)cc3[n+](C)c2cc1N(C)C	27.1%
CC(=O)C1=NN(c2ccc(Cl)cc2)C(=O)CN1C	102%
COc1cc(Nc2nc(NCCN)nc3cc[nH]c(=O)c23)cc(OC)c1	3.37% (active)
COc1ccccc1/C=C/C(=O)/C=C/c1ccccc1O	-56.1% (active)
Cn1cc(-c2nc(N)nnc2-c2c[nH]c3ccc(Br)cc23)c2cc(Br)ccc21	6.33% (active)
CC[C@@](C)(NC(=O)C(C)(C)NC(=O)[C@@H](NC(=O)[C@@H]1CCCN1C(=O)C(C)(C)NC(=O)[C@H](CC(C)C)NC(=O)CNC(=O)C(C)(C)NC(=O)[C@@H](NC(=O)C(C)(C)NC(=O)[C@H](CCC(N)=O)NC(=O)[C@H](C)NC(=O)C(C)(C)NC(=O)[C@H](C)NC(=O)C(C)(C)NC(=O)[C@H](C)NC(=O)C(C)(C)NC(C)=O)C(C)C)C(C)C)C(=O)N[C@@H](CCC(N)=O)C(=O)N[C@@H](CCC(N)=O)C(=O)N[C@H](CO)CC1CCCCC1	-10.9% [5 µM] (active)
Fc1ccc([C@@H]2CCNC[C@H]2COc2ccc3c(c2)OCO3)cc1	36.1%
CC(=O)c1ccc(Nc2nc(NCCO)nc(Nc3ccc(Cl)cc3)n2)cc1	65.7%
CC(=O)Nc1nc(C)c(C(=O)N/N=C/c2cccs2)s1	98.8%
CC(C)CC(=O)Nc1n[nH]c2c1CN(C(=O)C1CCN(C)CC1)C2(C)C	-44.3% (active)
COc1ccc(/C=C2\Oc3cc(OCCCCCN4CCCCC4)ccc3C2=O)cc1OC	57.6%
O=C(CSSCC(=O)c1ccc(Cl)cc1)c1ccc(Cl)cc1	74.8%
O=C1/C(=C/c2cn(-c3ccccc3)nc2-c2ccccc2)SC(=S)N1CCc1ccccc1	103%
Cc1ccc(/C=N\NC(=O)c2[nH]c3ccc(F)cc3c2-c2ccccc2)cc1	-14.5% (active)
Clc1cccc(Cl)c1C1CSc2ccccc2N=C1c1ccccc1 (stereo not given)	80.3%
C#Cc1ccc(-n2c(/C=C/c3ccc4ccccc4c3)nc3ncccc3c2=O)cc1	-16.1% (active)
Cc1ccc(-c2nc(C#N)c(S(=O)(=O)n3nc(-c4ccccc4)cc3N)o2)cc1	63.1%

Structure (SMILES)	growth
COc1cc2c(c(OC)c1)C1c3ccccc3NC(=O)N1CC2 (stereo not given)	-0.759% (active)
NC(=O)Nc1ccc(-n2cnc3cc(-c4ccc(O)cc4)ccc32)cc1	129%
Oc1c(CCl)cc(Cl)cc1Cc1cc(Cl)cc(Cc2cc(Cl)cc(CCl)c2O)c1O	18.8%
CCN(CC)c1ccc(/C=N/NC(=O)c2ccc(S(C)(=O)=O)cc2)c(O)c1	1.2% (active)
c1ccc(C2CCCCC2)c(OCCCCCN2CCNCC2)c1	-36.2% (active)
CCCCCCCCCCCCN1C(C)=CS/C1=C\C=C\c1scc(C)[n+]1CCCCCCCCCCCC	-23% (active)
O=C1CSc2ccccc2N1	112%
COc1cc(-c2cc(-c3ccc(Nc4ncnc5cc(Cl)ccc45)cc3)nc(N3CCCCC3)n2)cc(OC)c1OC	107%
Cc1onc(-c2ccccc2Cl)c1C(=O)Cl	104%
CN1[C@@H]2CC[C@H]1/C(=C\c1ccccc1)C(=O)/C2=C/c1ccccc1	16.2%
Cc1cc(C(=O)O)c(C)n1-c1cccc(C(=O)O)c1	70.1%
CC(=O)OC[C@]12CCC(C)(C)C=C1[C@H]1CC[C@@H]3[C@@]4(C)CCCNC(C)(C)[C@@H]4CC[C@@]3(C)[C@]1(C)CC2	-6.16% (active)
C#CC(C(C)C)N(CCO)CCCC (stereo not given)	103%
COc1ccc2c(CCC(c3ccccc3)c3ccccc3)c3[n+](cc2c1OC)CCc1cc2c(cc1-3)OCO2	-29.9% (active)
COc1ccc(C2CC(c3cc(Cl)c(C)cc3OC)=NN2c2ccc(S(N)(=O)=O)cc2)cc1OC (stereo not given)	94.6%
C=CCNC(=O)c1ccc(OC)cc1	124%
COc1cccc2c1C(=O)c1c(O)c3c(c(O)c1C2=O)C[C@@](O)(C(=O)CO)C[C@@H]3O[C@H]1C[C@H](N)[C@@H](O)[C@H](C)O1	-57% (active)
CC(C)(CC(=O)O)CC(=O)O	96.4%
Cn1cc(-c2csc(-c3cn(C)c4ccc(F)cc34)n2)c2cnccc21	-49.2% (active)
CC(=O)OC(C)C(=O)NCC(C)O (stereo not given)	105%
